Values without a mark were called inactive. For some assays here: Results with a measured potency or affinity are listed apart. Calls of active or inactive are those of the source. Unless noted, how the calls were made is not given here.
Experiments:
[1] = antimalarial activity against Dd2 strain (AID 2302;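 active means growth inhibition above 50% at the single 2 µM test dose, taken to imply half-maximal potency below 2 µM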;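 further: 0% = DMSO untreated growth and 100% = chloroquine plus artemisinin killed control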); conditions: P. falciparum Dd2 in RBCs, LDH growth readout, 72 h; at 2 µM; stronger effect = higher value
[2] = human hepatoma cell viability loss – ATP luminescence, cytotoxicity control for P. falciparum antimalarial project, primary screen (AID 2303;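 active means inhibition above 50%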;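 further: 0% = DMSO wells and 100% = digitonin-killed cells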); conditions: HepG2 viability, 24-48 h, at 10 µM, stronger effect = higher value
[3] = biological target: L-lactate dehydrogenase (Plasmodium falciparum (isolate CDC / Honduras)) (UniProt Q27743); assay: PfLDH activity inhibition – cell lysate, 3D7 strain, counter-screen for P. falciparum growth inhibition project (AID 2304);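 further: 0% = vehicle and 100% = reference inhibitor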; conditions: P. falciparum 3D7 crude extract, LDH APAD/NBT absorbance; at 2 µM; stronger effect = higher value
Chain of L-lactate dehydrogenase (Plasmodium falciparum (isolate CDC / Honduras)) (Q27743 whole entry, looked up): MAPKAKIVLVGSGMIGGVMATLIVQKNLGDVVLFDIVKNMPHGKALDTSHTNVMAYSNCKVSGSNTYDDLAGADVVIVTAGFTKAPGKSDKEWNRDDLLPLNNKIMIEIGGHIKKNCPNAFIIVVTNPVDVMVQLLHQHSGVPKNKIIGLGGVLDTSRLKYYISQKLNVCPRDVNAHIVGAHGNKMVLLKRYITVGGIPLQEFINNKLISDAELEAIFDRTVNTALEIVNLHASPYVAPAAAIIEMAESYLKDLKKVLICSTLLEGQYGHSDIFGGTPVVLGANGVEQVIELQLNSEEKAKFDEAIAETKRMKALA

[4] = inhibition of 3D7 malaria parasite growth – strain 3D7 (AID 2306);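 further: 0% = DMSO wells and 100% = chloroquine plus artemisinin control wells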; conditions: P. falciparum 3D7 erythrocytic growth, LDH absorbance, 72 h; at 2 µM; stronger effect = higher value
[5] = biological target: Calcium-dependent protein kinase 1 (Plasmodium falciparum (isolate 3D7)) (UniProt P62344); assay: PfCDPK1 kinase inhibitors, biochemical, TCAMS library (AID 1159585; cut-off not given, nearly all actives have IC50 up to about 0.98 µM;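 further: inhibitors leave more ATP so luminescence rises with inhibition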); conditions: recombinant PfCDPK1, Kinase-Glo ATP depletion luminescence
Chain of Calcium-dependent protein kinase 1 (Plasmodium falciparum (isolate 3D7)) (P62344 whole entry, looked up): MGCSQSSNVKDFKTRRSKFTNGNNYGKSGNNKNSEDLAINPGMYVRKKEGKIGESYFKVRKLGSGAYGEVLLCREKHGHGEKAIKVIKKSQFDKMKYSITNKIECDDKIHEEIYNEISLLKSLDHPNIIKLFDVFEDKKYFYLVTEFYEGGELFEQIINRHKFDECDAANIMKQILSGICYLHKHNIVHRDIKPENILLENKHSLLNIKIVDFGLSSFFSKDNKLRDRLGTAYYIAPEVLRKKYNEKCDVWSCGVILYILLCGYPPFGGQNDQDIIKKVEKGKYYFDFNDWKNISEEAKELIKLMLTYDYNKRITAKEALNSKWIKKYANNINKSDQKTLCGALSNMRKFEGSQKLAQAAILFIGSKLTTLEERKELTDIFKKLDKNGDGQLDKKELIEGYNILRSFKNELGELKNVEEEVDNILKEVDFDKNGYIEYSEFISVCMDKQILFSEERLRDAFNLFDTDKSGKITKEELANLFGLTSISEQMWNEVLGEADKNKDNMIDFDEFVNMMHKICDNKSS

[6] = biological target: Plasmodium falciparum protein kinase 6 (PK6, PF3D7_1337100) (UniProt Q8IDW1); assay: PfPK6 kinase inhibitors, biochemical, TCAMS library (AID 1159586); conditions: recombinant PfPK6, Kinase-Glo ATP depletion luminescence
Chain of Plasmodium falciparum protein kinase 6 (PK6, PF3D7_1337100) (Q8IDW1 1-305): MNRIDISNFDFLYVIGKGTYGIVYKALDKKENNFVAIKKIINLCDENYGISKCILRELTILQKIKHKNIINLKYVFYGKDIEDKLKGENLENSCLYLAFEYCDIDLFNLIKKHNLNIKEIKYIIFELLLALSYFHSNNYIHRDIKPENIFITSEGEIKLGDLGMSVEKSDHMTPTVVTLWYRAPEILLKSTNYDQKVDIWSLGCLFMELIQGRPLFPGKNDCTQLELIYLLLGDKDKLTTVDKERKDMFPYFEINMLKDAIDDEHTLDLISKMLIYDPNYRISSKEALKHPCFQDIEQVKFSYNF

[7] = biological target: Protein kinase 7 (PK7), Plasmodium falciparum 3D7 (PF3D7_0213400) (UniProt Q7YTF7); assay: inhibition of Plasmodium PK7 catalytic activity – biochemical, TCAMS antimalarial set, Kinase-Glo luminescence (AID 1159587); conditions: recombinant PfPK7, Kinase-Glo ATP depletion luminescence
Chain of Protein kinase 7 (PK7), Plasmodium falciparum 3D7 (PF3D7_0213400) (Q7YTF7 1-343): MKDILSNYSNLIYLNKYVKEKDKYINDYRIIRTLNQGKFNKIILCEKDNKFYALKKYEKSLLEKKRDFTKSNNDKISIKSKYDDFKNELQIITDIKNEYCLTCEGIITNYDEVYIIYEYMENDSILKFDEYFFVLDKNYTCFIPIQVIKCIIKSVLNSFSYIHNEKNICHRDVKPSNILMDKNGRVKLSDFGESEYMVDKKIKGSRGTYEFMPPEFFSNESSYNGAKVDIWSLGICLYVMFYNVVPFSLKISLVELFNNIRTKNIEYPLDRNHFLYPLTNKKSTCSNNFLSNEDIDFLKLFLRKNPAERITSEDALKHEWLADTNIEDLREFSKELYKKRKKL

[8] = biological target: Calcium-dependent protein kinase 4 (Plasmodium falciparum (isolate 3D7)) (UniProt Q8IBS5); assay: PfCDPK4 kinase inhibitors, biochemical, TCAMS library (AID 1159588; cut-off not given, nearly all actives have IC50 up to about 0.91 µM); conditions: recombinant PfCDPK4, Kinase-Glo ATP depletion luminescence
Chain of Calcium-dependent protein kinase 4 (Plasmodium falciparum (isolate 3D7)) (Q8IBS5 whole entry, looked up): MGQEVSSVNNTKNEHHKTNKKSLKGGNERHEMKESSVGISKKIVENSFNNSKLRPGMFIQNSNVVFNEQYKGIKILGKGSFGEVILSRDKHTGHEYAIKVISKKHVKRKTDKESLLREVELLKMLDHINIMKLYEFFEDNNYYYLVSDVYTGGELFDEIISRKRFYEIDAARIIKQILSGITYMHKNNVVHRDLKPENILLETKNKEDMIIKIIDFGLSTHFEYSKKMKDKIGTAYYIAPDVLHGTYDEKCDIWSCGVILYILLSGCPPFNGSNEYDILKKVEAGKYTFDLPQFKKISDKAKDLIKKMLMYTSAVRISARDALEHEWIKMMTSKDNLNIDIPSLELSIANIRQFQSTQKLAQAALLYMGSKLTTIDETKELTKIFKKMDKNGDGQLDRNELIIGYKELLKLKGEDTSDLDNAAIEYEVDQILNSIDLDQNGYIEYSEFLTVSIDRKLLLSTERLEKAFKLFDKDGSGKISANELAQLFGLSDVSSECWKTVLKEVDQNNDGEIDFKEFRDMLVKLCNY

Compound	growth inhibition [1]	inhibition [2]	inhibition [3] [%]	growth inhibition [4]	outcome [5]	outcome [6]	outcome [7]	outcome [8]
Nc1nc(N)c2cc(C(F)(F)F)ccc2n1	1%	8%	-3	80% (active)	inactive	inactive	inactive	inactive
COc1ccc2nccc(N(C)CC3(O)CCN(CC(O)c4ccc5c(c4)NC(=O)CS5)CC3)c2n1 (stereo not given)	-4%	1%	-5	101% (active)	inactive	inactive	inactive	inactive
N#Cc1ccc(-c2nc3c(N4CCCC4)cccc3n2CCNCc2ccccc2)cc1	99% (active)	2%	-3	100% (active)	inactive	inactive	inactive	inactive
c1ccc2oc(-c3cc4ccncc4cc3OC3CCNCC3)cc2c1	96% (active)	11%	-3	100% (active)	inactive	inactive	inactive	inactive
CCn1cnc2c(N3CCCS3(=O)=O)cc(C(=O)N[C@@H](Cc3ccccc3)[C@H](O)CNC(C)(C)c3cccc(C(F)(F)F)c3)cc21	97% (active)	9%	-1	99% (active)	inactive	inactive	inactive	inactive
CC(Cc1ccc(NC(=O)c2ccc(NCCc3ccccc3)cc2)cc1)NCCc1cccc(Cl)c1 (stereo not given)	1%	25%	4	92% (active)	inactive	inactive	inactive	inactive
CN1CCN(CCCN(Cc2cccc(-c3cccc(CNCCc4ccccc4)c3)c2)C(=O)Nc2ccccc2)CC1	82% (active)	92% (active)	0	97% (active)	inactive	inactive	inactive	inactive
CCCN(CCC)C(=O)c1cc(C(=O)N[C@@H](Cc2ccccc2)[C@H](O)CNCc2cccc(OC)c2)cc(N2CCCCS2(=O)=O)c1	99% (active)	-1%	4	97% (active)	inactive	inactive	inactive	inactive
CC[C@H](C)CNCc1ccc(OCc2cccc(COc3ccc(CNC[C@@H](C)CC)cc3I)c2)c(I)c1	60% (active)	99% (active)	7	99% (active)	inactive	inactive	inactive	inactive
Cc1cc(N[C@@H](Cc2ccccc2)C(=O)NCc2cccc(F)c2)nc(NCCCOC(C)C)n1	94% (active)	10%	-2	101% (active)	inactive	inactive	inactive	inactive

From PubChem BioAssay
